Measurements: PubChem BioAssay AID1159580 (chemical genetic matrix, 2015)
The campaign covered roughly 5,500 compounds. About 2,000 (36%) were called active. Another 18% or so got no clear call; they are omitted. No stated cut-off is given here; in the data, active means normalized growth mostly below about 0.91 (no sharp cut-off); inconclusive means no clear call, values can overlap the other calls; inactive means mostly above about 0.92. The list shows a part of the results.

Experiment: chemical genetic growth profiling, strain panel (AID 1159580);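 further: tested at 20 µM; growth read once vehicle control cultures reached saturation at 30 °C; 1 = growth at the plate median or of vehicle wells; lower values mean less growth of the strain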
Details: S. cerevisiae deletion strains, growth OD

Measured: normalized growth

CCCCCCCCCCCCCC(=O)OC1C(C)C2(O)C(C=C(CO)CC3(O)C(=O)C(C)=CC32)C2C(C)(C)C12OC(C)=O (centres undefined)
inactive: locus YAL013W, strain DEP1, active compounds read low 1 | locus YAL021C, strain ccr4, active compounds read low 0.982 | locus YAL026C, strain drs2, active compounds read low 0.985 | locus YAL030W, strain snc1, active compounds read low 0.991 | locus YBL061C, strain skt5, active compounds read low 0.981 | locus YBR009C, strain hhf1, active compounds read low 0.965 | locus YBR021W, strain FUR4, active compounds read low 0.988 | locus YBR023C, strain chs3, active compounds read low 0.97 | locus YBR171W, strain sec66, active compounds read low 0.981 | locus YBR229C, strain ROT2, active compounds read low 1.02 | locus YBR231C, strain swc5, active compounds read low 0.98 | locus YBR279W, strain paf1, active compounds read low 0.988 | locus YCL011C, strain gbp2, active compounds read low 0.98 | locus YCL016C, strain dcc1, active compounds read low 0.996 | locus YCL029C, strain bik1, active compounds read low 0.996 | locus YCL061C, strain MRC1, active compounds read low 0.987 | locus YCL069W, strain vba3, active compounds read low 0.986 | locus YCR088W, strain abp1, active compounds read low 0.989 | locus YDL005C, strain med2, active compounds read low 0.988 | locus YDL035C, strain GPR1, active compounds read low 1.06 | locus YDL040C, strain nat1, active compounds read low 0.979 | locus YDL074C, strain BRE1, active compounds read low 1.04 | locus YDL101C, strain DUN1, active compounds read low 1.01 | locus YDL134C, strain PPH21, active compounds read low 1.01 | locus YDL185W, strain tfp1, active compounds read low 1.01 | locus YDL192W, strain arf1, active compounds read low 0.997 | locus YDR001C, strain nth1, active compounds read low 0.978 | locus YDR069C, strain doa4, active compounds read low 0.985 | locus YDR101C, strain arx1, active compounds read low 0.996 | locus YDR137W, strain rgp1, active compounds read low 0.97 | locus YDR150W, strain NUM1, active compounds read low 1 | locus YDR159W, strain sac3, active compounds read low 0.969 | locus YDR162C, strain NBP2, active compounds read low 1.03 | locus YDR195W, strain ref2 0.96 | locus YDR297W, strain sur2, active compounds read low 0.985 | locus YDR318W, strain mcm21, active compounds read low 0.985 | locus YDR334W, strain swr1, active compounds read low 0.989 | locus YDR335W, strain msn5, active compounds read low 0.987 | locus YDR388W, active compounds read low 0.99 | locus YDR392W, strain spt3, active compounds read low 0.919 | locus YDR502C, strain sam2, active compounds read low 1 | locus YEL003W, strain gim4, active compounds read low 0.982 | locus YEL037C, strain rad23, active compounds read low 0.978 | locus YEL061C, strain CIN8 (second series), active compounds read low 0.976 | locus YEL061C, strain CIN8, active compounds read low 1.01 | locus YER015W, strain faa2, active compounds read low 0.986 | locus YER016W, strain bim1, active compounds read low 0.98 | locus YER110C, active compounds read low 0.994 | locus YER111C, strain swi4, active compounds read low 0.965 | locus YER155C, strain BEM2 (second series), active compounds read low 0.987 | locus YER155C, strain BEM2, active compounds read low 0.996 | locus YER167W, strain BCK2, active compounds read low 0.988 | locus YFR010W, strain ubp6, active compounds read low 0.977 | locus YGL078C, strain dbp3, active compounds read low 0.99 | locus YGL086W, strain mad1, active compounds read low 0.978 | locus YGL167C, strain pmr1, active compounds read low 0.989 | locus YGL173C, strain kem1, active compounds read low 0.984 | locus YGL227W, strain vid30, active compounds read low 0.979 | locus YGL240W, strain doc1, active compounds read low 0.976 | locus YGL248W, strain PDE1, active compounds read low 1.02 | locus YGL253W, strain hxk2, active compounds read low 0.98 | locus YGR078C, strain PAC10, active compounds read low 1.03 | locus YGR135W, strain pre9, active compounds read low 1.01 | locus YGR229C, strain SMI1, active compounds read low 1.02 | locus YGR252W, strain gcn5, active compounds read low 1.04 | locus YHR013C, strain ard1, active compounds read low 0.934 | locus YHR027C, strain rpn1, active compounds read low 0.994 | locus YHR030C, strain SLT2, active compounds read low 0.995 | locus YHR079C, strain IRE1 (second series), active compounds read low 0.992 | locus YHR094C, strain hxt1, active compounds read low 0.994 | locus YHR129C, strain ARP1, active compounds read low 0.997 | locus YHR142W, strain chs7, active compounds read low 0.952 | locus YHR200W, strain rpn10, active compounds read low 0.989 | locus YIL066C, strain RNR3, active compounds read low 1.01 | locus YIL073C, strain SPO22, active compounds read low 0.986 | locus YIL125W, strain kgd1, active compounds read low 0.991 | locus YIR030C, strain dcg1, active compounds read low 0.994 | locus YJL092W, strain hpr5, active compounds read low 0.984 | locus YJL095W, strain BCK1 (second series), active compounds read low 0.99 | locus YJL095W, strain BCK1, active compounds read low 1 | locus YJL115W, strain asf1, active compounds read low 0.979 | locus YJL129C, strain trk1, active compounds read low 0.962 | locus YJL134W, strain LCB3, active compounds read low 0.992 | locus YJL154C, strain vps35, active compounds read low 0.986 | locus YJL164C, strain tpk1, active compounds read low 1.01 | locus YJL166W, strain qcr8, active compounds read low 0.981 | locus YJL168C, strain set2, active compounds read low 0.993 | locus YJL187C, strain SWE1 (second series), active compounds read low 1.02 | locus YJL187C, strain SWE1, active compounds read low 0.99
